Bioassay records from PubChem.
Only some compounds are listed: those with a hit (about 9.6% of all), similar ones and a draw of the others.
USP30 block: inhibitors of human USP30 deubiquitinase; purified USP30, Ub-rhodamine cleavage fluorescence; inhibition, % at 25 µM; hit rate 5.3% among 47,000; AID 1645860, 2021
Target sequence (Q70CQ3 whole entry, looked up): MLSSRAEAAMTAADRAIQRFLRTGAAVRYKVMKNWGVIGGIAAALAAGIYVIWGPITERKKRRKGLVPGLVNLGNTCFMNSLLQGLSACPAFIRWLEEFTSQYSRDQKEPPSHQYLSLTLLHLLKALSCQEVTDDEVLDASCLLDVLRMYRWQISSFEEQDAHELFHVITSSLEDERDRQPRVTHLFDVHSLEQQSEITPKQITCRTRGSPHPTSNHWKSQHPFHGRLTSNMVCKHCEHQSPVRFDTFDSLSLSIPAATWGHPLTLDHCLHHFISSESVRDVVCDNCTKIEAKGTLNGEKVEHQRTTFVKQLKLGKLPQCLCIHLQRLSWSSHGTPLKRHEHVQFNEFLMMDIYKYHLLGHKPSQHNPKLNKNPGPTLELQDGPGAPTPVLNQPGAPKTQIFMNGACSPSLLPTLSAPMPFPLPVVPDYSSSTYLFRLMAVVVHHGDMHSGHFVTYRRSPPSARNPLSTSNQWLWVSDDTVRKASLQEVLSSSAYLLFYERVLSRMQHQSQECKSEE
USP17 block: inhibitors of human USP17 deubiquitinase; Ubiquitin carboxyl-terminal hydrolase 17-like protein 5 (Homo sapiens), A8MUK1; purified USP17, Ub-rhodamine cleavage fluorescence, 3 h; inhibition, % at 50 µM; hit rate 6.5% among 47,000; AID 1645855, 2021
Starred values were filed as active, the others as inactive; i = inactive; / = no result shown. No stated cut-off is given here; in the data, active means inhibition above about 30%; inactive means the rest.

SMILES	USP30 block	USP17 block
O=C(NC1CCCCC1)C1CC(=O)N(c2cccc(-c3noc(-c4cccs4)n3)c2)C1 (stereo not drawn)	/	39*
Cc1ccc(CNC(=O)CCCn2c(=O)c3ccccc3n(CC(=O)Nc3cc(C)[nH]n3)c2=O)cc1	4	1
Cn1cc(CN2CCc3nc(-c4ccccn4)[nH]c(=O)c3C2)cn1	-17	-40
COc1ccc(C2CC(=O)N(CC(=O)c3ccccc3)c3ccccc3S2(=O)=O)cc1OC (stereo not drawn)	16	1
COc1ccc(-c2nc(-c3ccc4oc(C)nc4c3)no2)c(OC)c1	-11	-4
Cc1ccc(-c2nc(CN3CCOC(Cn4cccn4)C3)cs2)o1 (stereo not drawn)	-67	-18
COc1ccc2cc(-c3nc4ccccn4c3NCc3ccccc3)c(=O)[nH]c2c1	-116	14
Cc1ccc2nc(-c3cccc(NC(=O)C(C)C)c3)[nH]c2c1	21	49*
COc1ccccc1C(=O)N[C@H]1[C@H](O)[C@H](O)C[C@@H]1c1ccccc1C	13	15
CC(C)(C)n1nc(-c2ccc(Cl)cc2)c2c(N)nc(-c3ccc(Cl)cc3)nc21	3	25
Cc1ccccc1C(=O)N1CCc2cc(-c3nc(NC(=O)C4(c5ccc(Cl)cc5)CCC4)sc3C)ccc21	/	-9
O=C(Cn1c(=O)n(Cc2ccco2)c(=O)c2ccc(C(=O)NC3CCCC3)cc21)NCc1ccco1	-15	55*
CCCc1nc2sc3c(SCC(=O)N(c4ccccc4)c4ccccc4)ncnc3c2c2c1COC(C)(C)C2	-2	5
O=C1CC2C3CCC(=O)c4c(O)ccc(c43)C2(O)c2cccc(O)c21 (stereo not drawn)	0	47*
CCn1c(CN2CCCC(c3nc(-c4cccnc4)n[nH]3)C2)nc2ccccc21 (stereo not drawn)	-20	-42
Cc1nc2c(NS(=O)(=O)c3ccc(F)c(C)c3)cccn2n1	-8	1
COc1ccc2c(c1)CCc1c-2n[nH]c1C(=O)Nc1ccccc1OC	-35	50*
O=C1CCSc2ccccc2N1Cc1cccc(F)c1	-16	-6
O=C(NCc1ccccc1)c1ccc2nn(CC(=O)N3CCc4ccccc4C3)c(=O)n2c1	-13	-7
Cc1cc(C(=O)N2CC(C(=O)Nc3ccc(F)c(Cl)c3)C2)no1	10	-1
O=S(=O)(c1ccc(-c2ccco2)cc1)C1CCN(CCc2ccccn2)CC1	-51	31*
CCN(CC)S(=O)(=O)N1CCN(C(C)c2nc(N)nc(Nc3ccccc3)n2)CC1 (stereo not drawn)	13	5
Cc1cnc2nc3c(cc2c1)CN(CCc1ccc(Cl)cc1)CC3	i	-166
COc1ccc2cc(CN(C(=O)Nc3ccccc3)C3CCCCC3)c(=O)[nH]c2c1	-6	0
O=C(NCc1cccnc1)c1cnn(-c2ccccc2)c1-n1cccc1	-4	-3
SMILES	USP30 block	USP17 block
Cc1ccc2c(c1)cc(C(=O)N1CCOCC1)n2C	4	-8
COc1cccc(NC(=O)N2CCC3(CC2)CN(CC(C)C)CC32CCN(C)C2=O)c1 (stereo not drawn)	-18	-18
COc1ccc(C)cc1NC(=O)N1CCC2(CC1)Nc1ccccc1-n1cccc12	11	-2
COc1ccc(-c2nn(-c3ccccc3)c3[nH]c(=O)c(CNCc4cccs4)cc23)cc1OC	-71	-47
O=C(NC(C(=O)OCc1ccccc1)c1ccccc1)c1ccccc1 (stereo not drawn)	32*	26
O=C(COc1ccc(-c2ccccc2)cc1)N1CCC(Cc2ccccc2)CC1	22	12
Cc1ccccc1NC(=O)Cn1cc(-c2nc(C3CC3)no2)ccc1=O	70*	13
Cc1cccc(N2CCN(C(=O)CCc3nnc(C(=O)Nc4ccccc4)s3)CC2C)c1 (stereo not drawn)	15	0
COc1cccc(CC(=O)N2CCC(c3nnc(-c4nccc5ccccc45)o3)CC2)c1	7	-16
O=C(Nc1ccccc1)C(CC(=O)N1CCOCC1)C(=O)c1ccccc1 (stereo not drawn)	-4	-5
O=C(N/C=C/c1ccsc1)Nc1ccc(F)cc1	-21	-7
COc1cc(O)c2c(=O)c(-c3ccc(O)cc3)coc2c1	14	73*
COc1cc(O)cc2c1C(=O)O[C@@H](C[C@H]1CCC[C@H](C)O1)C2	0	-11
O=C(O)CCSc1nnc(-c2ccc(O)cc2)n1Cc1ccccc1	-4	-3
O=C(Cc1nc(-c2ccccc2)n[nH]1)Nc1cccc(F)c1	30*	12
Cc1ccc(NC(=O)C(C)Nc2nc(Nc3ccccc3)nc(Nc3ccccc3)n2)cc1 (stereo not drawn)	45*	20
CCNc1c(NC(=O)c2ccccc2F)c(=O)oc2ccccc12	21	8
COc1ccc(-c2nc(-c3cccc(-c4ccnn4C)c3)no2)cc1	13	7
CCn1ncc(CN(C)C(=O)c2cnn3c(C(F)F)cc(-c4ccc(OC)cc4)nc23)c1C	19	0
CCOc1ccc2[nH]c3c(=O)n(CCc4ccc(OC)cc4)cnc3c2c1	13	67*
COc1ccc2c(c1)[nH]c1c(=O)n(Cc3ccccc3)cnc12	73*	71*
COc1cccc(CNC(=O)c2ccc3c(c2)NC(=O)C2CCCN32)c1OC (stereo not drawn)	-32	54*
CCc1cc(C(=O)c2ccc(OC)cc2)c(NC(=O)CSc2nnc(-c3cccs3)n2C)s1	/	61*
Cn1cc(-c2cnc(NCc3ccccc3)nc2)cc1C(=O)NCc1cccnc1	-84	-37
CCc1ccccc1NS(=O)(=O)c1cccc(-c2noc(C)n2)c1	5	7
SMILES	USP30 block	USP17 block
Cc1cccc(CNS(=O)(=O)c2cc(-c3csc(C)n3)ccc2C)c1	-7	25
CC(Nc1ccccc1)c1nc2scc(-c3ccccc3)c2c(=O)[nH]1 (stereo not drawn)	1	15
CCN1CCN(c2nc3ncn(CC(=O)Nc4ccccc4F)c(=O)c3s2)CC1	-18	-7
CCN1CCN(c2ncc(C(=O)NCCN3CCOCC3)c(C)n2)CC1	-20	-4
COc1cc(C2Nc3ccccc3NC3=C2C(=O)CC(c2cc(OC)c(OC)c(OC)c2)C3)cc(OC)c1O (stereo not drawn)	-24	-25
CCOc1ccc(NC(=O)CSc2nnc(Cc3cccn3C)n2CCc2ccccc2)cc1	-8	2
COc1ccc(COc2ccc3c(C)c(CC(=O)N4CC[C@@]5(O)CCCC[C@H]5C4)c(=O)oc3c2)cc1	52*	46*
COC(=O)c1ccc(C)c(NC(=O)c2nn(Cc3ccccc3)c(=O)c3ccccc23)c1	-111	-4
O=C(CCn1c(=O)c2sccc2n(Cc2ccc([N+](=O)[O-])cc2)c1=O)NCc1ccccc1	50*	52*
CCOC(=O)c1cc2c(ccn2C)n1CC(=O)N1CCN(C(=O)c2ccco2)CC1	-486	-78
CC(=O)c1cccc(NC(=O)c2ccc(OC3CSC3)cc2)c1	19	13
O=C(/C=C/c1ccc(OCc2cccc(Cl)c2)cc1)NC1CCCC1	22	36*
Clc1ccc2nc3c(c(Nc4[nH]ncc4-c4ccccc4)c2c1)CCC3	17	19
COc1cccc(NC(=O)CN2C(=O)C3CCCN3C(=O)c3cc(C)ccc32)c1 (stereo not drawn)	-7	-10
COc1ccc(Nc2nc(C(=O)NCc3ccccc3)cc3occc23)cc1	-12	57*
COc1cccc(C2C3=C(CC(c4ccc(Cl)cc4)CC3=O)Nc3ccccc3N2C(=O)c2ccccc2)c1 (stereo not drawn)	20	-7
CC(=O)Nc1nsc(N2CCC(C(=O)N3CCN(c4ccc(C)cc4)CC3)CC2)n1	7	-4
